# This is part of a sample that, as a whole, favours compounds with a hit. Of some 83,000 tested, about 20% had one in any assay.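 Results are percent growth after 48 hours of single-concentration exposure. 100 means growth as in untreated cells, lower positive values show inhibition; negative values down to -100 show cell death.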 Unmarked numbers belong to inactive results. Calls of active or inactive are those of the source. Rule for the calls: active = growth percent below 10; inactive = the rest.
# Tested on: OVCAR-5 ovarian
# Test: NCI-60 one-dose screen, 48 h (100 = growth as untreated, 0 = no growth, -100 = all killed)
# Settings: 10 µM
row,Structure (SMILES),growth
1,Cc1ccc(-n2c(C)nn3c(=O)c4c5c(sc4nc23)CN(C)CC5)cc1,98.8%
2,CN(C)c1ccc(/C=N/NC(=O)c2ccccc2Nc2cccc(C(F)(F)F)c2)cc1,88.4%
3,N#CC1=C(N)Oc2cc(N)ccc2C1c1cccnc1 (stereo not drawn),103%
4,O=C(CCCCNC(=O)c1nc(-c2ccccc2)n(-c2ccccc2)n1)NO,85%
5,COc1ccc(-c2cc(-c3ccc(OC)c(OC)c3)nc(SCCCC(=O)NO)n2)cc1,15.9%
6,COc1cc(C2CC(c3ccccc3)=NN2C(C)=O)cc(OC)c1OC (stereo not drawn),92.3%
7,O=C(/C=C/C=C/c1c(C2CC2)nc2ccccc2c1-c1ccc(F)cc1)c1cccs1,1.66% (active)
8,CC(C)N(CCOc1ccc(-c2nc3sccn3c2-c2ccnc(S(C)(=O)=O)n2)cc1)C(C)C,104%
9,O=C(Nc1nc(-c2ccccc2)nc2c1sc(=S)n2-c1ccccc1)C(F)(F)F,105%
10,O=C(CSc1nnc(-c2ccc(Cl)cc2)o1)Nc1ccc(C(=O)/C=C/c2ccc(Cl)cc2)cc1,110%
11,CN1CCN(CC(=O)Nc2cccc(-n3cc(-c4ccncc4)c(-c4ccc(Cl)c(O)c4)n3)c2)CC1,68.2%
12,CCc1ccc(C2=NN(c3ccc(S(C)(=O)=O)cc3)C(=O)CC2)cc1,48.7%
13,Cc1nn(-c2ccc(-c3ccc(OC(F)(F)F)cc3)cc2)c2nc(Cc3ccccc3)nc(N)c12,57.6%
14,CC[C@H]1OC(=O)[C@H](C)[C@@H](O[C@H]2C[C@@](C)(OC)[C@@H](O)[C@H](C)O2)[C@H](C)[C@@H](O[C@@H]2O[C@H](C)C[C@H](N(C)C)[C@H]2O)[C@](C)(OC)C/C(C)=C2/O[C@@]1(C)C=C2C,24.9%
15,C=C(C)[C@@H]1CC[C@]2(COCCC#N)CC[C@]3(C)[C@H](CC[C@@H]4[C@@]5(C)Cc6c([nH]c7ccccc67)C(C)(C)[C@@H]5CC[C@]43C)[C@@H]12,89.3%
16,CC(=O)[C@H]1CC[C@]2(C)[C@@H]1CC[C@@H]1[C@@]3(C)CC(CCC#N)(CCC#N)C(=O)C(C)(C)[C@@H]3CC[C@]12C,88.5%
17,Clc1ccc(/C=C2\CCCC3C2=Nc2ccccc2NC3c2ccc(Cl)cc2)cc1 (stereo not drawn),93.8%
18,Cc1ccc(/C=C/C(=O)C(=O)/C=C/c2ccc(C)cc2)cc1,97.8%
19,O=C(Nc1ccccc1)Nc1ncnc2c1ncn2-c1ccccc1,83.2%
20,CCn1c(SC/C(=N/O)c2ccccc2)nnc1-c1ccccc1,96.8%
21,COc1cc2cc(Oc3ccc(NC(=O)Nc4ccc(Cl)c(C(F)(F)F)c4)cc3)c(C)nc2cc1OC,18%
22,CCCCCCCCCCCCCCCCCC[n+]1ccc2c(C)c3c(c(C)c2c1)c1cc(O)ccc1n3CC,42.5%
23,CN1CCc2c(sc3nc4n(-c5ccc(Cl)cc5)cnn4c(=O)c23)C1,105%
24,CN1CCc2c(sc3nc4n(-c5ccc(Cl)cc5)c(=O)[nH]n4c(=O)c23)C1,115%
25,C[n+]1c2ccccc2nc2ccccc21,42.1%

# Tested on: OVCAR-4 ovarian
# Test: as above
# Settings: 10 µM
row,Structure (SMILES),growth
1,CC(=O)OC/C=C(/C)C[P+](c1ccccc1)(c1ccccc1)c1ccccc1,85.8%
2,CCOC(=O)c1cc(C(=O)c2cc(OC)cc(OC)c2)n2ncc3ccccc3c12,-18% (active)
3,C=CCN(CC=C)C(=O)[C@H](CC)[C@@H]1CC[C@@H](C)[C@@H]([C@H](C)[C@@H](O)[C@@H](C)C(=O)[C@H](CC)C2O[C@]3(C=CC(=O)[C@]4(CC[C@@](C)([C@H]5CC[C@](O)(CC)[C@H](C)O5)O4)O3)[C@H](C)C[C@@H]2C)O1 (stereo partly drawn),42.7%
4,Cc1c2c(nn1C(=O)c1nn(-c3ccc(Cl)cc3)cc1O)-c1ccccc1CC2,15.6%
5,COc1ccc(-c2onc(N)c2-c2cc(OC)c3c(c2)OCO3)cc1,61.9%
6,CCCN(CCC)C(=O)[C@H](CC)[C@@H]1CC[C@@H](C)[C@@H]([C@H](C)[C@@H](O)[C@@H](C)C(=O)[C@H](CC)C2O[C@]3(C=C[C@@H](O)[C@]4(CC[C@@](C)([C@H]5CC[C@](O)(CC)[C@H](C)O5)O4)O3)[C@H](C)C[C@@H]2C)O1 (stereo partly drawn),7.28% (active)
7,CCOC(=O)c1cc(C(=O)c2cc(OC)c(OC)c(OC)c2)n2c1ccc1c3cccnc3ccc12,89.7%
8,COc1cc(NC(=O)Nc2cnc(Nc3ccc(N4CCOCC4)cc3)nc2Oc2cccc(OC)c2)cc(OC)c1,13.7%
9,Fc1ccc2[nH]cc(-c3nc(-c4ccsc4)cs3)c2c1,101%
10,IC(I)I,108%
11,Cc1ccc(-n2c(C)nn3c(=O)c4c5c(sc4nc23)CN(C)CC5)cc1,102%
12,CN(C)c1ccc(/C=N/NC(=O)c2ccccc2Nc2cccc(C(F)(F)F)c2)cc1,76.1%
13,N#CC1=C(N)Oc2cc(N)ccc2C1c1cccnc1 (stereo not drawn),80.3%
14,O=C(CCCCNC(=O)c1nc(-c2ccccc2)n(-c2ccccc2)n1)NO,90.6%
15,COc1ccc(-c2cc(-c3ccc(OC)c(OC)c3)nc(SCCCC(=O)NO)n2)cc1,13.1%
16,COc1cc(C2CC(c3ccccc3)=NN2C(C)=O)cc(OC)c1OC (stereo not drawn),78.5%
17,O=C(/C=C/C=C/c1c(C2CC2)nc2ccccc2c1-c1ccc(F)cc1)c1cccs1,24%
18,CC(C)N(CCOc1ccc(-c2nc3sccn3c2-c2ccnc(S(C)(=O)=O)n2)cc1)C(C)C,72%
19,O=C(Nc1nc(-c2ccccc2)nc2c1sc(=S)n2-c1ccccc1)C(F)(F)F,92.3%

row,Structure (SMILES),growth
1,O=C(CSc1nnc(-c2ccc(Cl)cc2)o1)Nc1ccc(C(=O)/C=C/c2ccc(Cl)cc2)cc1,89.3%
2,C=CCn1c(SCC(=O)Nc2ccc(C(=O)/C=C/c3ccc(OC)cc3)cc2)nnc1-c1ccc(OC)c(OC)c1,73.8%
3,CN1CCN(CC(=O)Nc2cccc(-n3cc(-c4ccncc4)c(-c4ccc(Cl)c(O)c4)n3)c2)CC1,59.8%
4,CCc1ccc(C2=NN(c3ccc(S(C)(=O)=O)cc3)C(=O)CC2)cc1,76.2%
5,Cc1nn(-c2ccc(-c3ccc(OC(F)(F)F)cc3)cc2)c2nc(Cc3ccccc3)nc(N)c12,4.27% (active)
6,Cn1c2ccccc2c2c3[nH][nH]c(=O)c3c3c4ccccc4[nH]c3c21,51.3%
7,CC[C@H]1OC(=O)[C@H](C)[C@@H](O[C@H]2C[C@@](C)(OC)[C@@H](O)[C@H](C)O2)[C@H](C)[C@@H](O[C@@H]2O[C@H](C)C[C@H](N(C)C)[C@H]2O)[C@](C)(OC)C/C(C)=C2/O[C@@]1(C)C=C2C,73.5%
8,C=C(C)[C@@H]1CC[C@]2(COCCC#N)CC[C@]3(C)[C@H](CC[C@@H]4[C@@]5(C)Cc6c([nH]c7ccccc67)C(C)(C)[C@@H]5CC[C@]43C)[C@@H]12,88.5%
9,CC(=O)[C@H]1CC[C@]2(C)[C@@H]1CC[C@@H]1[C@@]3(C)CC(CCC#N)(CCC#N)C(=O)C(C)(C)[C@@H]3CC[C@]12C,87.2%
10,O=C1c2ccccc2C(=O)c2c1ccc(C(Br)Br)c2Cl,35.5%
11,Clc1ccc(/C=C2\CCCC3C2=Nc2ccccc2NC3c2ccc(Cl)cc2)cc1 (stereo not drawn),79.5%
12,Cc1ccc(/C=C/C(=O)C(=O)/C=C/c2ccc(C)cc2)cc1,98.6%
13,O=C(Nc1ccccc1)Nc1ncnc2c1ncn2-c1ccccc1,-3.77% (active)
14,CCn1c(SC/C(=N/O)c2ccccc2)nnc1-c1ccccc1,85.5%
15,COc1cc2cc(Oc3ccc(NC(=O)Nc4ccc(Cl)c(C(F)(F)F)c4)cc3)c(C)nc2cc1OC,17.1%
16,CCCCCCCCCCCCCCCCCC[n+]1ccc2c(C)c3c(c(C)c2c1)c1cc(O)ccc1n3CC,18.2%
17,CN1CCc2c(sc3nc4n(-c5ccc(Cl)cc5)cnn4c(=O)c23)C1,111%
18,CN1CCc2c(sc3nc4n(-c5ccc(Cl)cc5)c(=O)[nH]n4c(=O)c23)C1,109%
19,C[n+]1c2ccccc2nc2ccccc21,21.9%
